LASV entry inh: blocks Lassa virus binding to or entry into cells; Lassa virus pseudotype entry inhibition, cell reporter; Potency, µM (doses to about 37.9 µM), without a hit: at the top dose activity change, negative = inhibition, actives largely listed as inhibitors; 300,000 tested, 1.2% active; calls by dose curve; tested in HEK293 cells; further: potency means the concentration at half of the fitted maximal effect; on the % scale 0 is the no-effect control and ±100 the full control effect; nearly all actives have a fitted effect of over 50% in size
Shiga toxin inh: inhibitors of Shiga toxin in Vero cells; 290,000 tested, 9.2% active; inhibition, % at 38.7 µM; Vero cells, Shiga toxin protein synthesis inhibition reporter; in the data active means inhibition mostly above about 28%, no sharp cut-off; inactive means mostly below about 43%; further: 0% is about no effect
Cycloheximide cs: counter-screen for Shiga toxin inhibitors: cycloheximide protein synthesis inhibition; cell reporter, cycloheximide protein synthesis inhibition counterscreen; max response, %; 300,000 tested, 12% active; AID 2314; in the data active means max response mostly above about 13%, no sharp cut-off; inactive means mostly below about 14%; further: read at 38.3 µM for the half of the compounds with a filed dose; 0% is about no effect
Marburg entry inh: inhibitors of Marburg virus binding or cell entry; Marburg virus pseudotyped entry inhibition, cell reporter; AID 540276; 300,000 tested, 1.8% active; Potency, µM (doses to about 37.8 µM), for the others: top-dose activity change, negative = inhibition, most hits filed as inhibitors; calls by dose curve; tested in HEK293 cells; further: potency means the concentration at half of the fitted maximal effect; on the % scale 0 is the no-effect control and ±100 the full control effect
HCV inhibitor: HCV inhibition; Huh7.5.1 HCVcc-Cre infection, luciferase reporter, 44 h; 340,000 tested, 3.4% active; Potency, µM (series often up to 41.8 µM), for the others: at the highest dose activity change, negative = inhibition, hits mostly inhibitors; AID 651820; active means well fitted inhibition curve with a large enough effect; inconclusive means small, poorly fitted or top-dose-only effect, or another doubt; inactive means no such curve, though single readings can be large or run the other way; further: potency means the concentration at half of the fitted maximal effect; on the % scale 0 is the no-effect control and ±100 the full control effect
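Reporter virus HCVcc-Cre (~0.5 moi) infects cells exposed to compound; seeding density 1,000 cells/well with 4 h settling beforehand. Luminescence, 15 sec read, taken 44 h post-infection following a 15 min RT substrate incubation.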
FMDV antiviral: foot and mouth disease virus antiviral activity; Potency, µM (top dose mostly 57.9 µM), for inactives: at the highest dose activity change, negative = inhibition, actives largely listed as inhibitors; AID 1159524; FMDV antiviral cell-based qHTS; 410,000 tested, 1.2% active; calls by dose curve; tested in HEK293T cells; further: read-out not given here; potency means the concentration at half of the fitted maximal effect; on the % scale 0 is the no-effect control and ±100 the full control effect; nearly all actives have a fitted effect of over 45% in size
The depositor's hits bear a star; ? = inconclusive; . = no result given; [ ] = dose if it differs, or a comment. Shown are actives, neighbours in structure and some others; about 13% of the full set was active somewhere.

SMILES	LASV entry inh	Shiga toxin inh	Cycloheximide cs	Marburg entry inh	HCV inhibitor	FMDV antiviral
CCc1ccc(NC(=O)C(=S)NC2CCCCC2)cc1	?	57.4*	23.1*	?	-4.6%	32.7%
Cc1nc(CC(=O)Nc2nc(C(C)(C)C)cs2)cs1	?	88.1*	17.3	?	-7.6%	-12.6%
O=C1c2cccc3cccc(c23)C(=O)N1CCCSc1ncn[nH]1	.	-3.4	-3.4	.	-3.1%	-7.4%
O=C(CCOc1ccccc1F)N1CCN(c2ccccc2O)CC1	-10.5%[46.1 µM]	70.0*	30.7*	?	?	0.9%
Cc1ccc(/C=[N+](\[O-])c2ccc(N(C)C)cc2)c2nsnc12	?	84.9*	33.6*	?	?	0.0%
Cc1ccccc1OCc1nc2ccccc2c(=O)n1/N=C/c1cn[nH]c1-c1ccc(Br)cc1	?	22.9	13.0*	?	10.9%	?
Cc1ccccc1C(=O)N1CCC(C(=O)Nc2nccs2)CC1	10.7%[46.1 µM]	-0.7	9.0	29.4%[46.1 µM]	24.2%	7.3%
O=C(Cc1ccccc1)Nc1ccc(NC(=S)NC(=O)c2ccccc2)cc1	-12.3%	20.0	-2.7	15.1%	?	-13.0%
O=C(OCC1COc2ccccc2O1)c1c(F)cccc1F (stereo unspecified)	13.4%	51.0	21.2*	12.9%	19.7%	.
CCn1c(=O)cc(N2CCCCC2)[nH]c1=O	11.4%	-12.9	1.2	5.1%	36.1%	-25.9%
O=[N+]([O-])c1cnn(-c2nc(-c3cccs3)cc(C(F)(F)F)n2)c1	-15.7%[46.1 µM]	-9.0	-5.9	5.7%[46.1 µM]	-27.5%	-19.5%
CSc1nnc(CSCc2ccc(Cl)cc2Cl)n1-c1ccccc1	-7.8%	-5.9	-2.3	?	-25.2%	-20.5%
CC(C)c1ccc(OCc2ccc(C(=O)N3CCN(c4ccccn4)CC3)cc2)cc1	?	170.3	30.3*	?	5.01µM*	?
COc1ccc(CNCCC2(O)CC(C)N(C)CC2C)cc1OC (stereo unspecified)	-11.2%[46.1 µM]	-9.8	-1.7	?	2.0%	1.4%
COc1ccc2cc3cc(C(=O)NCC4CCCO4)oc3nc2c1 (stereo unspecified)	?	45.8*	19.1	11.7%	-7.8%	-15.9%
CC(=O)Nc1ccc(OCc2cccc([N+](=O)[O-])c2)cc1	?	81.8*	28.9*	9.6%[46.1 µM]	12.7%	32.7%
COCCn1c(SCC(=O)Nc2cc(C)on2)nc2ccccc21	1.7%	-15.4	5.6	-25.0%	-18.2%	-12.2%
NC(=O)c1cc2ccc(O)cc2oc1=NCc1ccccc1	?	-4.8	15.7*	-2.2%	2.8%	2.5%
CCC1(c2ccc(F)cc2)NC(=O)N(CC(=O)Nc2ccc3c(c2)OCCO3)C1=O (stereo unspecified)	.	.	.	.	13.1%	-12.4%
COC(=O)c1ccc(CSc2nc3ccncc3n2Cc2ccc(F)cc2)cc1	.	.	.	?	.	10.7%
N/C(=N\OC(=O)c1ccco1)c1cccc(Br)c1	?	154.1*	39.9*	-6.7%	12.4%	44.2%
COc1ccccc1NS(=O)(=O)c1cccc(NC(=O)c2cc3ccccc3oc2=O)c1	0.4%	86.8*	59.6*	-27.0%[46.1 µM]	6.2%	44.0%
CC(=O)NCCC1CCN(C(=O)c2cc(COc3ccc(C)nc3)on2)CC1	-7.6%[46.1 µM]	-5.6	-2.3	0.6%[46.1 µM]	-21.1%	-20.6%
COc1cc2c(cc1NC(=O)COCC(=O)O)oc1ccccc12	24.3%[46.1 µM]	16.8	-1.2	1.7%[46.1 µM]	2.5%	-5.0%
CC(C)(C)C(=O)Nc1nnc(SCc2cccc(F)c2)s1	.	90.8*	52.9*	.	-1.8%	71.4%
SMILES	LASV entry inh	Shiga toxin inh	Cycloheximide cs	Marburg entry inh	HCV inhibitor	FMDV antiviral
COc1ccc(-n2c(SCc3nc(-c4ccc(C)cc4)no3)nnc2-c2ccccc2)cc1	?	.	.	7.1%[46.1 µM]	.	0.0%
CCn1c2ccccc2c2cc(NC(=O)c3ccco3)ccc21	?	40.8	18.2*	-13.8%	3.16µM*	.
Nc1nc(-c2ccccc2)c(-c2ccccc2)o1	?	34.5	-1.8	-12.2%[46.1 µM]	2.1%	16.8%
CC1(C(=O)NS(=O)(=O)c2ccc(Cl)cc2)CCN1C(=O)c1ccccc1 (stereo unspecified)	.	.	.	.	.	-1.8%
O=C(c1cccc(C(=O)N2CCN(Cc3ccccc3)CC2)c1)N1CCN(Cc2ccccc2)CC1	?	0.8	-1.9	-26.5%	?	?
CCOc1ccc(CN2CCSCC2)cc1	9.5%	3.0	1.3	3.8%	10.6%	-9.0%
COC(=O)c1c(C)[nH]c(C(=O)N2CCN(c3ccc(OC)cc3)CC2)c1C	.	7.9	-2.3	.	.	.
COc1ccc(-c2n[nH]c3c2C(c2ccc(OC)c(OC)c2)N(c2ccccc2)C3=O)cc1 (stereo unspecified)	?	-12.4	-2.2	7.3µM*	18.3%	?
CCc1ccc(S(=O)(=O)/N=C2\C=CC(=O)c3ccccc32)cc1	.	-7.8	1.0	.	.	.

Screens from PubChem.
